Source: PubChem BioAssay AID493232 (The Scripps Research Institute Molecular Screening Center, 2011)
Hit rate of the full screen: of about 1,800 compounds, about 860 (48%) were called active. The set was probably picked from earlier hits. Only a sample is shown. A number with no mark means an inactive call. No stated cut-off is given here; in the data, active means inhibition above about 17%; inactive means the rest.

Assay: CHO-K1 parental line HTRF response – cell-based, counter-screen for OX1R antagonist project (AID 493232);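 further: 0% = agonist challenge with vehicle and 100% = vehicle alone without agonist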
Conditions: parental CHO-K1 cells, HTRF counterscreen; at 6.6 µM; active compounds read high

Which inhibition does the source give for `COCCCNC(=S)NC(=O)c1ccc([N+](=O)[O-])cc1` here?
Its inhibition is 29.9% (active).

For `O=C(N/N=C/c1sc(N2CCCCC2)nc1-c1cccs1)c1cccnc1`, which inhibition is on record?
Its inhibition is 6.55%.

For `Nc1[nH][nH]c(=O)c1N=Nc1ccc2c(c1)OCO2`, which inhibition is on record?
Its inhibition is 52.9% (active).

Which inhibition does the source give for `CC(C)(C)NC(=O)CN(C(=O)c1csnn1)c1ccccc1-c1ccccc1` here?
Its inhibition is 1.93%.

For `CN1CCN(/N=C/c2ccc(-c3ccc([N+](=O)[O-])cc3)o2)CC1`, which inhibition is on record?
Its inhibition is 34% (active).

Which inhibition does the source give for `COc1cccc(/C=N/Nc2cc(C)nc(-c3ccccc3O)n2)c1O` here?
The inhibition was 15.3%.

Which inhibition does the source give for `Cn1c(N)c(C(=O)COC(=O)c2ccc3ccccc3c2)c(=O)n(C)c1=O` here?
The inhibition was 9.11%.

For `O=C(NC(Cc1c[nH]c2ccccc12)C(=O)N/N=C/c1ccc(Br)cc1)c1cccs1` (stereo unspecified), which inhibition is on record?
Its inhibition is 3.77%.

Which inhibition does the source give for `COc1ccc(N2CC(C(=O)NCCN3C(=O)S/C(=C\c4cccnc4)C3=O)CC2=O)c(OC)c1` (stereo unspecified) here?
The inhibition was 56.9% (active).

For `COc1ccc(N(C)C(=O)CCS(=O)(=O)c2cccc3nsnc23)cc1`, which inhibition is on record?
The inhibition was 56% (active).

For `COc1cccc(N=c2oc3c(C)ncc(CO)c3cc2C(N)=O)c1`, which inhibition is on record?
Its inhibition is 51.5% (active).

Which inhibition does the source give for `COc1cc(C(=S)N2CCOCC2)cc(OC)c1OC(=O)c1ccc([N+](=O)[O-])cc1[N+](=O)[O-]` here?
Its inhibition is 8.29%.

Which inhibition does the source give for `O=C(Nc1nnc(C2=COCCO2)o1)c1ccc([N+](=O)[O-])s1` here?
Its inhibition is 52.2% (active).

For `O=C(NCc1ccco1)C1CCCN(S(=O)(=O)c2cccc3nonc23)C1` (stereo unspecified), which inhibition is on record?
Its inhibition is 19.7% (active).

For `Nc1nc(-c2sc3nc4c(cc3c2N)CCCC4)nc(N2CCOCC2)n1`, which inhibition is on record?
The inhibition was 16.2%.

Which inhibition does the source give for `CN(C(=O)CSc1nnc(-c2n[nH]c3ccccc23)o1)c1ccccc1` here?
Its inhibition is -4.39%.

For `CC(=O)Nc1ccc(Nc2c([N+](=O)[O-])cc(S(C)(=O)=O)cc2[N+](=O)[O-])cc1`, which inhibition is on record?
The inhibition was 71% (active).

With `CCOc1ccc(NC(=O)CCS(=O)(=O)c2cccc3nsnc23)cc1` as the compound, how does the inhibition read?
The inhibition was 35.3% (active).

Which inhibition does the source give for `Cc1ccc2c(c1)nnc1nnc(SCC(=O)O)n12` here?
The inhibition was 113% (active).

For `COc1ccc2sc(-c3ccc(N(C)C)cc3)c(C#CCO)c2c1`, which inhibition is on record?
Its inhibition is 14.2%.

Which inhibition does the source give for `CC(C)CC[n+]1ccn(C2=C([O-])c3ccccc3C(=O)/C2=N\S(=O)(=O)c2ccccc2)c1` here?
The inhibition was 100% (active).

With `N#C/C(=C1\CCCN1)c1nc(-c2ccccc2)cs1` as the compound, how does the inhibition read?
Its inhibition is 10.3%.

With `COC(=O)c1sccc1NC(=O)CSc1ccccc1NS(=O)(=O)c1cc(Cl)ccc1Cl` as the compound, how does the inhibition read?
Its inhibition is 12.9%.

Which inhibition does the source give for `O=C(Nc1ccccc1Cl)/C(Cl)=C(\Cl)S(=O)c1ccccc1` (stereo unspecified) here?
Its inhibition is -27.6%.

With `Nc1ccc2nc3c(=O)[nH]c(=S)[nH]c3nc2c1` as the compound, how does the inhibition read?
Its inhibition is 77% (active).

With `COc1cccc(/C=N/NC(=O)c2[nH]nc3c2CCc2ccccc2-3)c1O` as the compound, how does the inhibition read?
The inhibition was -15.5%.

With `N#CC(=C1SC=CS1)c1nc(-c2ccccc2)cs1` as the compound, how does the inhibition read?
The inhibition was 14.8%.

With `Cc1ccc(Nc2nc(CSc3nnnn3-c3ccccc3)cc(=O)[nH]2)cc1` as the compound, how does the inhibition read?
Its inhibition is 1.23%.

With `S=c1[nH]nc(-c2cc(-c3ccccc3)n[nH]2)n1/N=C/c1c2ccccc2cc2ccccc12` as the compound, how does the inhibition read?
Its inhibition is 6.53%.

Which inhibition does the source give for `COCCNC(=O)Nc1ccc2nc(-c3ccco3)c(-c3ccco3)nc2c1` here?
Its inhibition is 48.3% (active).

With `Cc1cccn2c(=O)c3cc(C#N)c(=NC(=O)c4cccnc4)n(CC4CCCO4)c3nc12` (stereo unspecified) as the compound, how does the inhibition read?
The inhibition was 46.1% (active).

Which inhibition does the source give for `COc1ccc(CCNC(=O)/C(C#N)=C2\N=C(NC(=O)c3cccs3)c3ccccc32)cc1` here?
The inhibition was 24% (active).

With `O=C(Nc1cccc2cccnc12)c1cccc(N2C(=O)CCC2=O)c1` as the compound, how does the inhibition read?
The inhibition was 8.23%.

With `NS(=O)(=O)c1ccc(CCNC(=O)c2ccc([N+](=O)[O-])cc2[N+](=O)[O-])cc1` as the compound, how does the inhibition read?
The inhibition was 76.4% (active).

With `c1ccc(-c2nc(NCc3ccco3)c3ccccc3n2)cc1` as the compound, how does the inhibition read?
Its inhibition is 8.16%.

With `Cc1cccc(NC(=O)Nc2cccc(Oc3c(F)c(F)c(F)c(F)c3F)c2)c1` as the compound, how does the inhibition read?
The inhibition was 14.7%.

Which inhibition does the source give for `O=C(c1ccncc1)c1ccc([N+](=O)[O-])cc1` here?
Its inhibition is 68.8% (active).

With `O=C(/C=C/c1ccco1)Nc1cccc(-c2nc3ccccc3[nH]2)c1` as the compound, how does the inhibition read?
Its inhibition is 20.4% (active).

Which inhibition does the source give for `Cc1oc2c(c1C(=O)N1CCOCC1)C(=O)c1ccccc1C2=O` here?
Its inhibition is 104% (active).

Which inhibition does the source give for `O=C(N/N=C/c1c(Cl)[nH]c2ccccc12)c1sc2ccccc2c1Cl` here?
Its inhibition is 16%.

With `Cc1c(/C=N\NC(=O)c2cc3ccccc3o2)c2ccccc2n1C` as the compound, how does the inhibition read?
The inhibition was 12.8%.

With `CC(=O)N/N=C/c1cc2c(cc1[N+](=O)[O-])OCO2` as the compound, how does the inhibition read?
The inhibition was 60.3% (active).

Which inhibition does the source give for `O=C(Cc1ccccc1)N1CCN(S(=O)(=O)c2ccc([N+](=O)[O-])cc2)CC1` here?
The inhibition was 28.9% (active).

For `Cc1cc(=O)oc(C)c1C(=O)NCCN(C)Cc1ccccc1`, which inhibition is on record?
The inhibition was 4.29%.

For `Cc1cc(C)cc(NC(=O)C2CCCN2S(=O)(=O)c2cccc3cccnc23)c1` (stereo unspecified), which inhibition is on record?
Its inhibition is -5.63%.

Which inhibition does the source give for `CCOc1cc(/C=C(\C#N)c2nc(-c3cccs3)c(NC(C)=O)s2)ccc1O` here?
The inhibition was 2.21%.

Which inhibition does the source give for `CCn1c(O)c(N=NC2=NC(=O)CS2)c2cc(C)ccc21` here?
The inhibition was 21.8% (active).

Which inhibition does the source give for `O=C(Nc1nnc(-c2ccccc2)o1)c1cc(-c2cccs2)nc2ccccc12` here?
The inhibition was -1.4%.

For `CCn1c(=N)c(C(=O)NCCCOC)cc2c(=O)n3cccc(C)c3nc21`, which inhibition is on record?
Its inhibition is 83.9% (active).

Which inhibition does the source give for `Cc1ccccc1S(=O)(=O)N1[C@@H](c2cccc(Cl)c2)C(C(=O)O)=CC[C@H]1c1ccc(Cl)cc1` here?
The inhibition was 12.8%.

Which inhibition does the source give for `CCOc1ccc(/C=C/C(=O)OCC(=O)c2ccccc2OC)cc1OC` here?
Its inhibition is 7.57%.

With `CC(NC(=O)c1cccc2ccccc12)c1ccc2c(c1)CCCC2` (stereo unspecified) as the compound, how does the inhibition read?
The inhibition was 9.37%.

For `COc1ccc2[nH]c(=O)c(CNc3ccc(C)c(C)c3)cc2c1`, which inhibition is on record?
The inhibition was 33.7% (active).

With `CC(=O)c1cccc(NC(=O)C2CCCN2S(=O)(=O)c2cccc3nsnc23)c1` (stereo unspecified) as the compound, how does the inhibition read?
The inhibition was 33% (active).

Which inhibition does the source give for `Cc1cc(C(=O)NC2CCCc3c2cnn3-c2cccc(C)c2C)c(C)o1` (stereo unspecified) here?
Its inhibition is 9.36%.

For `C/C(N)=C(/C#N)C(=O)COC(=O)c1cc(-c2ccc(C)cc2)nc2ccccc12`, which inhibition is on record?
Its inhibition is 6.3%.

For `C[n+]1ccccc1C1CCCC/C1=N\Nc1ccc([N+](=O)[O-])cc1[N+](=O)[O-]` (stereo unspecified), which inhibition is on record?
The inhibition was 9.46%.

With `CC(=O)Oc1ccc(C(C)=O)c2c1OCCO2` as the compound, how does the inhibition read?
The inhibition was 0.1%.

With `CCC(=O)N(C)C(c1ccccc1Cl)c1nnnn1-c1c(C)cccc1C` (stereo unspecified) as the compound, how does the inhibition read?
Its inhibition is 0.65%.

For `COc1cc(OC)c(NC(=O)c2ccc(Br)o2)cc1Cl`, which inhibition is on record?
Its inhibition is 8.45%.

For `CCn1c(SCC(=O)c2ccc3ccccc3c2)nnc1-c1cccs1`, which inhibition is on record?
Its inhibition is 7.75%.

For `O=C(OC1CCOC1=O)c1ccc(-c2nc3ccccc3s2)s1` (stereo unspecified), which inhibition is on record?
The inhibition was 28.1% (active).

With `COc1ccccc1N1CC(C(=O)Nc2ccc(S(=O)(=O)N3CCOCC3)cc2)CC1=O` (stereo unspecified) as the compound, how does the inhibition read?
Its inhibition is 8.11%.

Which inhibition does the source give for `C=CCn1c(SCC(=O)Nc2nc3ccccc3s2)nnc1-c1ccccc1O` here?
Its inhibition is -0.28%.

With `Cn1cnnc1Sc1ccc(S(C)(=O)=O)cc1[N+](=O)[O-]` as the compound, how does the inhibition read?
Its inhibition is 50.5% (active).

Which inhibition does the source give for `COc1cccc(C(=O)NC(=O)Nc2nc(C)cc(C(F)(F)F)n2)c1` here?
The inhibition was 0.24%.

For `COc1ccc(CCn2c(NCCCN3CCOCC3)nc3c2c(=O)[nH]c(=O)n3C)cc1`, which inhibition is on record?
The inhibition was -0.46%.

Which inhibition does the source give for `COc1ccc(S(=O)(=O)NC(C)c2ccccc2)cc1C(=O)N1CCCCC1` (stereo unspecified) here?
Its inhibition is -4.56%.

With `Cc1cc(-c2ccc(C)c(S(=O)(=O)NC(C)Cc3ccco3)c2)on1` (stereo unspecified) as the compound, how does the inhibition read?
Its inhibition is -2.9%.

Which inhibition does the source give for `CCn1c(C)nc2c1C(=O)c1ccccc1C2=O` here?
The inhibition was 97.1% (active).

For `O=C(CN1C(=O)c2cccc3cccc(c23)C1=O)N1CCCCC1`, which inhibition is on record?
The inhibition was 50% (active).

With `Cc1cccc(NS(=O)(=O)c2cccc(C(=O)NNC(=O)c3ccccc3O)c2)c1` as the compound, how does the inhibition read?
Its inhibition is 4.72%.

Which inhibition does the source give for `N#Cc1nc(-c2cccc3ccccc23)oc1N` here?
Its inhibition is -17.8%.

With `O=C(O)CCC(=O)Nc1nc2ccc([N+](=O)[O-])cc2s1` as the compound, how does the inhibition read?
The inhibition was 47.7% (active).

Which inhibition does the source give for `COc1cccc(/C=C/c2ccc3ccccc3n2)c1OC(C)=O` here?
The inhibition was 11.5%.

With `CC(C)(C)NC(=O)Cn1cnc2cc([N+](=O)[O-])ccc2c1=O` as the compound, how does the inhibition read?
Its inhibition is 73.7% (active).

For `Cc1ccc([C@@H]2CC=C(C(=O)O)[C@H](c3cccc(Cl)c3)N2S(=O)(=O)c2ccc(C)cc2)cc1`, which inhibition is on record?
The inhibition was 4.59%.

For `O=C(Nc1ccc2sc3ccccc3c(=O)c2c1)c1ccccc1Cl`, which inhibition is on record?
Its inhibition is -3.67%.

With `O=C(Oc1ccccc1C(=S)N1CCCCC1)c1cc([N+](=O)[O-])cc([N+](=O)[O-])c1` as the compound, how does the inhibition read?
Its inhibition is 56.2% (active).

Which inhibition does the source give for `COc1ccc2oc(=O)c(C(=O)NCc3ccccn3)cc2c1` here?
The inhibition was 47.5% (active).

With `COC(=O)CNC(=O)c1ccc2c(c1)S(=O)(=O)c1ccccc1C2=O` as the compound, how does the inhibition read?
Its inhibition is 70.6% (active).

With `CSCCC(NC(=O)c1cc([N+](=O)[O-])cc([N+](=O)[O-])c1)c1nc2ccccc2[nH]1` (stereo unspecified) as the compound, how does the inhibition read?
Its inhibition is 24.7% (active).

With `Nc1nc(COC(=O)CCC(=O)c2ccc(Cl)cc2)nc(Nc2ccccc2)n1` as the compound, how does the inhibition read?
Its inhibition is -0.94%.

With `COC(=O)N/N=C/c1c[n+]([O-])c2ccccc2[n+]1[O-]` as the compound, how does the inhibition read?
The inhibition was 97.3% (active).

For `COc1cc2ccccc2cc1C(=O)Nc1ccc(N2CCOCC2)cc1`, which inhibition is on record?
The inhibition was 16.2%.

For `CCOc1ccc(CCNC(=O)C(CC)n2nc(C)n3c(cc4sccc43)c2=O)cc1OCC` (stereo unspecified), which inhibition is on record?
Its inhibition is 7.91%.
